Screens as filed in PubChem BioAssay.
The list is not random: actives were taken first. Their share in the collection is about 1.7%.
p53ts 39C tox = p53ts cell cytotoxicity, nonpermissive temperature | H1299-p53A138V viability at 39C, ATP luminescence, 24 h | Potency, µM (titrated, usually from 46.1 µM), usual class: cytotoxic | 130,000 compounds, 1.5% hits; further: nearly all actives have a fitted effect of over 55% in size
p53ts 32C tox = cytotoxicity in p53ts cells at permissive temperature; H1299-p53A138V at 32C, ATP luminescence viability, 24 h; Potency, µM (top dose mostly 46.1 µM), usual class: cytotoxic; 130,000 compounds, 0.93% hits; AID 924; further: nearly all actives have a fitted effect of over 55% in size
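Viability by ATPlite luminescence after 24 h compound treatment (up to 46 uM) at the permissive 32C. Cells are H1299 carrying p53 A138V. Scale runs from DMSO basal to 100 uM tamoxifen as full kill; AC50 from Hill fits.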
IkB sig inh = IkB pathway inhibition in ABC-DLBCL cells. ABC-DLBCL IkBa-CBG/CBR dual luciferase ratio, 4 h; response scale: scaled: untreated 0%, proteasome inhibitor 100%. Potency, µM (highest dose often 57.1 µM). 110,000 compounds, 0.04% hits; active means well fitted curve in the direction sought with a large enough effect in the signal ratio, not every such curve was filed as active; inconclusive means small, poorly fitted or top-dose-only effect, or a change in a side signal; the % refers to the signal ratio;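 further: the direction sought is a rising ratio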
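Luminescence ratio of IκBα-fused green versus native red beetle luciferase in OCI-Ly3 cells, 4 h post-doxycycline with compound; red signal alone, scaled from basal (0%) to zero light (-100%), flagged nonspecific or cytotoxic effects.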
Peg3 imprint = genomic imprint erasure induction. mouse ES Peg3-LacZ reporter, beta-gal luminescence, 40 h. Potency, µM (doses to about 60.7 µM), actives largely listed as activators. 110,000 compounds, 0.02% hits
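Each well holds 300 Peg3LacZ-Neo (maternal) female ES cells incubated 40 h at 37C, 5% CO2. LacZ is measured by BetaGlo luminescence, with AC50 and maximum efficacy derived from dose-response curves.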
A number is an active result; i = inactive; ? = inconclusive; nt = no result shown; ! = not active in a repeat; [ ] = another dose, or the depositor's remark. Unless noted, the call rests on the fitted dose curve; in most records, active means well fitted curve in the direction sought with a large enough effect; inconclusive means small, poorly fitted or top-dose-only effect, or another doubt; inactive means no such curve, though single readings can be large; an effect the other way counts as inactive or inconclusive.

SMILES	p53ts 39C tox	p53ts 32C tox	IkB sig inh	Peg3 imprint
CC(C)C[C@H]1C(=O)N2CCC[C@@H]2[C@]2(O)O[C@](NC(=O)[C@H]3C=C4c5cccc6[nH]cc(c56)C[C@H]4N(C)C3)(C(C)C)C(=O)N12	nt	nt	i[11.4 µM]	nt
CC[C@@]1(O)CC(O)c2c(cc3c(c2O)C(=O)c2c(O)ccc(O)c2C3=O)C1C(=O)OC (stereo partly drawn)	13µM	?	nt	i
O=C(O)C1=CCCN(CCOC(c2ccc(C(F)(F)F)cc2)c2ccc(C(F)(F)F)cc2)C1	i	i	i	i
CC(=O)c1cccc(NC(=O)c2cc3c(s2)-c2c(C)cccc2OC3)c1	5µM	10µM	?	i[10.9 µM]
O=C1C=CC(=O)c2c1ccc1c2ccc2ccccc21	i	10µM	?	i
Nc1ccc(CCN2CCN(c3cccc(C(F)(F)F)c3)CC2)cc1	i	i	i	i
Cc1ccc(Cl)cc1Nc1nn2c(=O)c3ccc(C(=O)NCc4cccs4)cc3nc2s1	16µM	13µM	i	i[10.9 µM]
C[C@@H]1[C@H]2C=C[C@@H]1[C@@H](c1c3ccc(=O)c(O)c-3oc3c(O)c(O)ccc13)[C@@H]2C(=O)O	i[9.22 µM]	i[9.22 µM]	i[11.4 µM]	nt
Fc1ccc(C(OCCN2CCN(CCCc3ccccc3)CC2)c2ccc(F)cc2)cc1	32µM!	?	?	i
C=CCn1c(O)c(C(C)=NCc2cccnc2)c(=O)[nH]c1=O	i	i	i	i
O=C1C[C@H]2OCCC=C3CN4CC[C@@]56c7ccccc7N1[C@@H]5[C@H]2[C@H]3C[C@@H]46	nt	nt	i[11.4 µM]	nt
OCCN1CCN(CCCN2c3ccccc3Sc3ccc(C(F)(F)F)cc32)CC1	13µM!	?	i	i
CCCN1CCC[C@H](c2cccc(C#N)c2)C1	i	i	i	nt
COc1cc2[nH]c(=O)n(CCCCCC(=O)N3CCN(c4cccc(C(F)(F)F)c4)CC3)c(=O)c2cc1OC	13µM	?	?	i[10.9 µM]
COC1=C(C)C(=O)c2c(c(COC(N)=O)c3n2C[C@@H]2[C@@H]3N2C)C1=O (stereo partly drawn)	?	?	3.2µM	i[10.9 µM]
COc1cc(C=C(C#N)C#N)cc(O)c1O	i	i	i	i
c1ccc(CCCN2CCN(CCOC(c3ccccc3)c3ccccc3)CC2)cc1	32µM	?	?	i
COc1cccc(NC(=O)c2ccc3c(=O)n4nc(Nc5ccccc5OC)sc4nc3c2)c1	?	i	?	i[10.9 µM]
COc1ccccc1NC(=O)c1oc2ccccc2c1NC(=O)c1ccccc1C(F)(F)F	16µM	?	i	i[10.9 µM]
Ic1ccccc1CN[C@@H]1C2CCN(CC2)[C@H]1C(c1ccccc1)c1ccccc1	20µM	?	i	nt
CC1=C(O)C(=O)[C@H]2O[C@@H]2C1=O	?	16µM	?	i
COC(=O)C[C@]1(C(=O)OC)CN(C#N)N(c2ccc(Cl)cc2)C12c1ccccc1-c1ccccc12	?	6.3µM	nt	nt
COC1=C[C@H]2[C@@H]3Cc4ccc(OC)c(O)c4[C@@]2(CCN3C)CC1=O	nt	nt	i[11.4 µM]	nt
COc1ccc(NC(C)=O)cc1NC(=O)c1cccn(Cc2ccccc2)c1=O	i	i	?	i[10.9 µM]
N[C@H](Cn1cc(I)c(=O)[nH]c1=O)C(=O)O	nt	nt	i	nt
SMILES	p53ts 39C tox	p53ts 32C tox	IkB sig inh	Peg3 imprint
CN1CCN(C(=O)COc2ccc(-c3nc4ccccc4s3)cc2)CC1	0.79µM	1µM	i	i
CC(C)(C)c1cc(C=C(C#N)C#N)cc(C(C)(C)C)c1O	i	10µM	?	i
CC(=O)OC1CC(OC(C)=O)[C@]2(C)C(CC(OC(C)=O)[C@]3(C)C2CC[C@@]2(C)C(c4ccoc4)C[C@H]4O[C@]432)C1(C)C (stereo partly drawn)	i	i	nt	i
Cc1ccc2oc(-c3ccc(Cl)cc3)c(O)c(=O)c2c1	?	i	5µM	i[10.9 µM]
CC(=O)OC1C[C@@]2(C)C(c3ccoc3)C[C@H]3O[C@@]32[C@@]2(C)C(=O)C(O)=C3C(C)(C)C(=O)C=C[C@]3(C)C12 (stereo partly drawn)	?	1.6µM	nt	i
COc1ccc(-c2cc(=O)c3cc(OCC(=O)OC(C)C)ccc3o2)cc1	3.2µM	3.2µM	?	i[10.9 µM]
CSC([N-]/N=C/c1cccc(C)n1)=[S]=[Cu].CS[C@H]([S-])[N-]/N=C/c1cccc(C)n1	?	2µM	?	nt
O=c1ccc2cc(O[C@@H]3O[C@@H](CO)[C@@H](O)[C@@H](O)[C@H]3O)c(O)cc2o1	nt	nt	i[11.4 µM]	nt
N[C@H](CCl)C(=O)O	i	i	i	nt
C=CCn1c(O)c(C(C)=NCc2cc(OC)cc(OC)c2)c(=O)[nH]c1=O	?	10µM	i	i
CC[C@]1(O)CC(O[C@@H]2CC(N(C)C)C(O)C(C)O2)c2c(cc3c(c2O)C(=O)c2c(O)cccc2C3=O)C1C(=O)OC (stereo partly drawn)	?	i	nt	i
Cc1ccc(Cl)cc1N1CCN(C(=O)C2CCN(Cc3nc(-c4ccc(Cl)cc4)oc3C)CC2)CC1	13µM	i	?	i[10.9 µM]
CC(=O)c1cccc(NC(=O)c2cccn(Cc3cccc(C)c3)c2=O)c1	i	i	?	i[10.9 µM]
CN[C@H]1[C@H]2[C@H]3CCN2C[C@@H]1O3	nt	nt	i[11.4 µM]	nt
C/C=C(\C)C(=O)O[C@@H]1C(C)=C2[C@H]([C@@H]1OC(=O)CCCCCCC)[C@@](C)(OC(C)=O)C[C@@H](OC(=O)CCC)[C@@]1(O)[C@H]2OC(=O)[C@]1(C)O	13µM	25µM	4µM	nt
Cc1c2ccncc2c(C)c2c1[nH]c1ccccc12	13µM	13µM	?	i
Cn1ncnc2c(=O)n(C)c(=O)nc1-2	5µM	0.79µM	?	i
NC(=NCCC[C@@H](N)C(=O)O)N[N+](=O)[O-]	nt	nt	i	nt
CC[C@@]12CCCN3CC[C@@]4(c5ccc(OC)c(O)c5N(C(C)=O)[C@H]4CC1)[C@H]32	nt	nt	i[11.4 µM]	nt
N[C@@H]1CCc2cc(O)c(O)cc2C1	i	i	i	nt
C=CCN1CCc2cccc3c2[C@@H]1Cc1ccc(O)c(O)c1-3	?	?	i	nt
C=CCN1C[C@@H](C)N([C@H](c2ccc(C(=O)N(CC)CC)cc2)c2cccc(OC)c2)C[C@H]1C	i	i	i	nt
CC1=CC(=O)c2c(O)cccc2C1=O	10µM	6.3µM	nt	i
C[C@@H]1CC[C@@]2(OC1)O[C@H]1[C@@H](O)[C@H]3[C@@H]4CC[C@H]5C[C@@H](O[C@@H]6O[C@H](CO)[C@H](O[C@@H]7O[C@H](CO)[C@@H](O)[C@H](O[C@@H]8OC[C@@H](O)[C@H](O)[C@H]8O)[C@H]7O[C@@H]7O[C@H](CO)[C@@H](O)[C@H](O[C@@H]8O[C@H](CO)[C@@H](O)[C@H](O)[C@H]8O)[C@H]7O)[C@H](O)[C@H]6O)[C@H](O)C[C@]5(C)[C@H]4CC[C@]3(C)[C@H]1[C@@H]2C	13µM	i[1.84 µM]	?	i
CO[C@H]1[C@H](O)[C@H](O[C@@H]2[C@H](Oc3cccc4c(O)c5c(=O)oc6ccc(C)c7c(=O)oc(c34)c5c67)O[C@@H](C)[C@H](O)[C@H]2O)O[C@@H](C)[C@@H]1O	i[9.22 µM]	i[9.22 µM]	i[11.4 µM]	i[10.9 µM]
